In PubChem BioAssay (Tox21):
Records with an inconclusive call do not appear. Active and inactive are the calls of the source. Unless noted, calls come from the whole dose curve; as a rule, active = well fitted curve in the direction sought with a large enough effect in the repeat runs; inconclusive = weak or mixed curves; inactive = no such curve, though single readings can be large; an effect the other way counts as inactive or inconclusive.

How the values were obtained:
[1] = biological target: Thyrotropin receptor (Homo sapiens) (UniProt P16473); experiment: qHTS assay to identify small molecule agonists of the thyroid stimulating hormone receptor (TSHR) signaling pathway (AID 1224843; calls by dose curve; note: nearly all actives have a fitted effect of over 45% in size)
Summary of the method: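 TSHR-expressing HEK293 cells (800 per well) were exposed to compounds for 30 min at room temperature. cAMP was then detected by HTRF competition with cAMP-d2 and anti-cAMP cryptate, read after 1 h at room temperature. Fifteen concentrations, triplicate.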

[2] = qHTS assay to identify small molecule agonists of the hypoxia (HIF-1) signaling pathway - cell viability counter screen (AID 1224844; calls by dose curve; note: nearly all actives have a fitted effect of over 50% in size; note: potency is the fitted concentration of half-maximal effect)
Summary of the method: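 ME-180 HRE-bla cells, 2,000/well, 0.5% dialyzed FBS; 5 hr settle, 17 hr compound at 37C/5% CO2; CCF4-AM reporter read first, then CellTiter-Glo luminescence after 30 min RT.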

[3] = qHTS assay to identify small molecule agonists of H2AX - cell viability counter screen (AID 1224847; calls by dose curve; note: nearly all actives have a fitted effect of over 30% in size; note: potency is the fitted concentration of half-maximal effect)
Summary of the method: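 Read-out: CellTiter-Glo luminescence, 30 min RT. Cells: wild-type CHO-K1, 1000/well, 10% FBS, plated overnight at 37C. Treatment: 15 concentrations, 3 hr, 37C, 0.76% DMSO.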

[4] = qHTS RealTime-Glo MT Cell Viability Assay in HepG2 cells - 24 hour (AID 1224867); note: nearly all actives have a fitted effect of over 50% in size; note: potency is the fitted concentration of half-maximal effect
Summary of the method: (§1)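 HepG2 suspension premixed with RealTime-Glo reagents is plated at 600 cells per well and left 5 h at 37 C/5% CO2. Compounds in DMSO then go in, and bioluminescence reflecting viable cell number is recorded over 40 h.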

[5] = qHTS RealTime-Glo MT Cell Viability Assay in HEK293 cells - 32 hour (AID 1224868); note: nearly all actives have a fitted effect of over 50% in size; note: potency is the fitted concentration of half-maximal effect
Summary of the method: (§2)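 Reads taken at 0, 8, 16, 24, 32 and 40 h from the same wells. HEK293 cells (600/well) carried RealTime-Glo reagents from seeding, with compound added after a 5 h settle at 37 C.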

[6] = A CellTox Green Cytotoxicity Assay to monitor cytotoxicity in HEK293 cells - 0 hour (AID 1224869); note: nearly all actives have a fitted effect of over 50% in size
Summary of the method: (§3)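 Nonlytic real-time cytotoxicity: HEK293 + CellTox Green reagent plated, 5 h preincubation, pintool compound addition (23 nL in DMSO), 37 C for 40 h, fluorescence measured at successive time points.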

[7] = qHTS RealTime-Glo MT Cell Viability Assay in HEK293 cells - 16 hour (AID 1224872); note: nearly all actives have a fitted effect of over 50% in size; note: potency is the fitted concentration of half-maximal effect
Summary of the method: as §2

[8] = qHTS RealTime-Glo MT Cell Viability Assay in HepG2 cells - 8 hour (AID 1224873); note: nearly all actives have a fitted effect of over 55% in size; note: potency is the fitted concentration of half-maximal effect
Summary of the method: (§4)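 HepG2 cells mixed with RealTime-Glo MT reagents (NanoLuc plus cell-permeant prosubstrate) were seeded at 600 cells/well, incubated 5 h at 37 C/5% CO2, then pinned with compounds in DMSO; nonlytic luminescence tracked viability during 40 h treatment.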

[9] = qHTS RealTime-Glo MT Cell Viability Assay in HEK293 cells - 40 hour (AID 1224874); settings: RealTime-Glo luminescence; max response: active compounds read low; note: nearly all actives have a fitted effect of over 50% in size; note: potency is the fitted concentration of half-maximal effect
Summary of the method: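 Cells were seeded together with NanoLuc luciferase and a prosubstrate that viable cells reduce to a luciferase substrate. After a 5 h incubation at 37 C/5% CO2, compounds were added and luminescence was measured repeatedly during 40 h of treatment.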

[10] = qHTS RealTime-Glo MT Cell Viability Assay in HepG2 cells - 32 hour (AID 1224877); note: nearly all actives have a fitted effect of over 55% in size; note: potency is the fitted concentration of half-maximal effect
Summary of the method: as §1

[11] = A CellTox Green Cytotoxicity Assay to monitor cytotoxicity in HepG2 cells - 24 hour (AID 1224878); note: nearly all actives have a fitted effect of over 45% in size; note: potency is the fitted concentration of half-maximal effect
Summary of the method: (§5)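 Read-out is fluorescence of a cyanine dye excluded from live cells that stains DNA of dead HepG2 cells, with signal proportional to cytotoxicity. Plates were read at 0, 8, 16, 24, 32 and 40 h after compound addition.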

[12] = A CellTox Green Cytotoxicity Assay to monitor cytotoxicity in HepG2 cells - 40 hour (AID 1224879); note: nearly all actives have a fitted effect of over 40% in size; note: potency is the fitted concentration of half-maximal effect
Summary of the method: as §5

[13] = qHTS assay to identify small molecule agonists of H2AX (AID 1224845; active = well fitted activation curve with a large enough effect in the signal ratio in the repeat runs, not every such curve was filed as active; the % refers to the signal ratio)
Summary of the method: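 Wild-type CHO-K1 cells plated overnight, then exposed 3 hr at 37C to compounds at 15 concentrations (0.76% DMSO). Lysed, then HTRF anti-pH2AX(S139)-cryptate/anti-H2AX-d2 detection after 24 hr at room temperature; emissions 665 and 620 nm.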

[14] = qHTS RealTime-Glo MT Cell Viability Assay in HepG2 cells - 40 hour (AID 1224870); note: nearly all actives have a fitted effect of over 50% in size; note: potency is the fitted concentration of half-maximal effect
Summary of the method: as §4

[15] = A CellTox Green Cytotoxicity Assay to monitor cytotoxicity in HEK293 cells - 40 hour (AID 1224871); note: nearly all actives have a fitted effect of over 45% in size; note: potency is the fitted concentration of half-maximal effect
Summary of the method: as §3

[16] = A CellTox Green Cytotoxicity Assay to monitor cytotoxicity in HEK293 cells - 24 hour (AID 1224875); note: nearly all actives have a fitted effect of over 45% in size; note: potency is the fitted concentration of half-maximal effect
Summary of the method: as §3

[17] = A CellTox Green Cytotoxicity Assay to monitor cytotoxicity in HepG2 cells - 16 hour (AID 1224876); note: nearly all actives have a fitted effect of over 45% in size
Summary of the method: as §5

[18] = qHTS assay to identify small molecule agonists of the hypoxia (HIF-1) signaling pathway (AID 1224846; active = well fitted activation curve with a large enough effect in the signal ratio in the repeat runs, not every such curve was filed as active; the % refers to the signal ratio)
Summary of the method: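 Cell line: CellSensor HRE-bla ME-180; 2,000 cells/well; 0.5% dialyzed FBS; 5 h preincubation; DMSO compound pin transfer; 17 h, 37C, 5% CO2; CCF4-AM added; bla FRET signal scored for activation.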

[19] = qHTS assay to identify small molecule antagonists of the estrogen related receptor (ERR) signaling pathway from Tox21 library (AID 1224848); note: nearly all actives have a fitted effect of over 50% in size
Summary of the method: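 Cells: ERR line, 2,000/well; 6 h preincubation 37 C/5% CO2. Cpd in DMSO via pin tool; 18 h, 37 C. ONE-Glo, 30 min RT, luminescence.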

[20] = qHTS assay to identify small molecule agonists of the estrogen related receptor (ERR) signaling pathway from Tox21 library (AID 1224849; calls by dose curve; note: nearly all actives have a fitted effect of over 15% in size); settings: ERR reporter cell line, ONE-Glo luciferase, 18 h; at 92.4 µM (top of the series) unless noted
Summary of the method: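 ERR cells, 6 h pre-incubation 37 C/5% CO2; cpd in DMSO pinned; 18 h 37 C; ONE-Glo added, 30 min RT; luminescence read. Agonist mode, qHTS.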
% is set by controls: 0 for no effect and ±100 for the full control effect.

Sequence of Thyrotropin receptor (Homo sapiens) (P16473 whole entry, looked up): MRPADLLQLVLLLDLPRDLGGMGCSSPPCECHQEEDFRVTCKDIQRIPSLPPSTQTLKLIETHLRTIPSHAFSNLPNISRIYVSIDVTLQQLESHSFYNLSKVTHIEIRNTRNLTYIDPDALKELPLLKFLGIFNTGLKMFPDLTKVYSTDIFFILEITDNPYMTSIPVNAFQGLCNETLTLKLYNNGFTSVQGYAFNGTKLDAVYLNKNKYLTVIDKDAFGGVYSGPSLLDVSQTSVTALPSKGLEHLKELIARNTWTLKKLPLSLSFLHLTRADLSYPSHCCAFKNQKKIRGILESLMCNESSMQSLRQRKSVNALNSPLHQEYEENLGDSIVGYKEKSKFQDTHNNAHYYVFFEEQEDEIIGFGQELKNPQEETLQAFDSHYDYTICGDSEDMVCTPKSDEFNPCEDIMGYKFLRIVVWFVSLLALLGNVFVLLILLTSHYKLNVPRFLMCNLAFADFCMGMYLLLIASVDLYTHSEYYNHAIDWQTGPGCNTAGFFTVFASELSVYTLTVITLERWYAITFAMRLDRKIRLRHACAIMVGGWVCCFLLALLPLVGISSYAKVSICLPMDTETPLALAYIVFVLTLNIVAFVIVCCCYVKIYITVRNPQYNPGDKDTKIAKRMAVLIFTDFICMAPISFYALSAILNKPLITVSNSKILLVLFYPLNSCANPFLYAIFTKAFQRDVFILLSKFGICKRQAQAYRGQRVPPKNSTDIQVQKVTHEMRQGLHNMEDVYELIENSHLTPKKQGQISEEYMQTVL

Cc1ccc(N(CCO)CCO)cc1
inactive: Potency [1] | Potency [2] | Potency [3] | Potency [4] | Potency [5] | Potency [6] | Potency [7] | Potency [8] | max response [9] 0.166% | Potency [10] | Potency [11] | Potency [12]

COc1cc(C(C)=O)ccc1OCCCN1CCC(c2noc3cc(F)ccc23)CC1
inactive: Potency [1] | Potency [13] | Potency [3] | Potency [14] | Potency [15] | Potency [8] | Potency [16] | Potency [17]
active: Potency [5] 10.7 µM | Potency [7] 7.56 µM | Potency [9] 10.7 µM

CC1CCc2nccnc21 (stereo not given)
inactive: Potency [2] | Potency [13] | outcome [18] | Potency [3] | Potency [19] | activity change, positive = activation [20] 3.13% | Potency [4] | Potency [5] | Potency [14] | Potency [15] | Potency [7] | Potency [8] | max response [9] -2.75% | Potency [16] | Potency [10]

C=C(C)C(=O)OCCC(F)(F)C(F)(F)C(F)(F)C(F)(F)C(F)(F)C(F)(F)F
inactive: Potency [1] | Potency [2] | Potency [3] | Potency [4] | Potency [5] | Potency [6] | Potency [14] | Potency [15] | Potency [7] | Potency [8] | max response [9] 0.419% | Potency [16] | Potency [17] | Potency [10] | Potency [11] | Potency [12]

O=C(CCS)OCC(COC(=O)CCS)(COC(=O)CCS)COC(=O)CCS
inactive: Potency [1] | Potency [13] | Potency [3] | Potency [4] | Potency [6] | Potency [8] | Potency [16] | Potency [17] | Potency [10] | Potency [11] | Potency [12]

COC(=O)c1sccc1S(N)(=O)=O
inactive: Potency [1] | Potency [2] | Potency [3] | Potency [19] | activity change, positive = activation [20] 0.3% | Potency [4] | Potency [5] | Potency [6] | Potency [15] | Potency [7] | Potency [8] | max response [9] -18.1% | Potency [16] | Potency [17] | Potency [10] | Potency [11]

C[C@@H]1[C@H](O)[C@@H](C)/C=C/C=C\C=C\C=C\C=C\C=C\C=C\[C@H](O[C@@H]2O[C@H](C)[C@@H](O)[C@H](N)[C@@H]2O)C[C@@H]2O[C@](O)(C[C@@H](O)C[C@@H](O)[C@H](O)CC[C@@H](O)C[C@@H](O)CC(=O)O[C@H]1C)C[C@H](O)[C@H]2C(=O)O (stereo in doubt)
inactive: Potency [1] | Potency [3] | Potency [4] | Potency [5] | Potency [6] | Potency [7] | Potency [8] | max response [9] -0.557% | Potency [17] | Potency [10]

COc1ccc(C2C(=O)c3ccccc3C2=O)cc1
inactive: Potency [2] | Potency [13] | outcome [18] | Potency [3] | Potency [19] | activity change, positive = activation [20] 13.1% [at 42.5 µM] | Potency [4] | Potency [5] | Potency [6] | Potency [14] | Potency [15] | Potency [7] | Potency [8] | max response [9] 4.61% | Potency [17] | Potency [10] | Potency [11] | Potency [12]

CCCCCCCC/C=C/C(=O)O
inactive: Potency [2] | Potency [13] | outcome [18] | Potency [3] | Potency [4] | Potency [5] | Potency [6] | Potency [14] | Potency [7] | Potency [8] | max response [9] 8.87% | Potency [16] | Potency [17] | Potency [10] | Potency [11] | Potency [12]

CCOCCC(=O)OCC
inactive: Potency [2] | Potency [13] | outcome [18] | Potency [3] | Potency [4] | Potency [5] | Potency [6] | Potency [14] | Potency [15] | Potency [7] | Potency [8] | max response [9] 4.01% | Potency [16] | Potency [10] | Potency [11] | Potency [12]

O=[N+]([O-])C1(Br)COCOC1
active: Potency [2] 38.9 µM | Potency [3] 113 µM | Potency [4] 54.9 µM | Potency [5] 34.7 µM | Potency [14] 49 µM | Potency [15] 49 µM | Potency [7] 38.9 µM | Potency [8] 54.9 µM | Potency [9] 34.7 µM | Potency [16] 54.9 µM | Potency [10] 49 µM | Potency [11] 54.9 µM | Potency [12] 43.6 µM
inactive: activity change, positive = activation [20] -12.2% | Potency [6]

CC(C)COC(=O)c1ccc(O)cc1
inactive: Potency [2] | outcome [18] | Potency [3] | Potency [4] | Potency [6] | Potency [14] | Potency [8] | Potency [17] | Potency [10]
